hgDAF12 agonist – agonists of H. glycines DAF-12 nuclear receptor. HEK293 GAL4-hgDAF12 UAS-luciferase reporter, agonist luminescence; normalized to butyrate control. activation, % at 6.8 µM. 370,000 tested, 1.8% active. AID 687014;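 active = activation above a cutoff set at the mean of all screened compounds plus 3 SD, cut at about 10% in these data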;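 also: 0% = DMSO wells and 100% = sodium butyrate wells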
ssDAF-12 act – S. stercoralis DAF-12 activation, primary screen. HEK293 ssDAF-12/GRIP1 lit1-tk-luc reporter, luminescence; % of 3 µM dafachronic acid response. activation, % at 6.8 µM. 370,000 tested, 1% active. AID 652126;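 active = activation above the mean over all tested compounds plus 3 SD, cut at about 0.9% in these data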;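 also: 0% = DMSO-only wells and 100% = 3 µM delta7-dafachronic acid wells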
DAX1 inh-1 – DAX1 (NR0B1) inhibition, primary screen. HEK293T StAR-luciferase reporter, SF-1/DAX-1 repression relief. inhibition, % at 6.8 µM. 370,000 tested, 1.1% active;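 active = inhibition above the mean over all tested compounds plus 3 SD, cut at about 3.6% in these data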;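 also: 0% = DAX-1 cells with DMSO and 100% = cells lacking DAX-1 with DMSO; higher inhibition means more luminescence from relief of DAX-1 repression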
GAA850 FXN act – increases GAA850 frataxin promoter reporter activity | HEK293 lucGAA850 FXN promoter luciferase reporter, 24 h; percent of 10 µM SAHA response | AID 540364 | activation, % at 6 µM | 360,000 tested, 0.56% active;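 active = activation above the average of all compounds screened plus 3 SD, cutoff fixed separately per campaign, cut at about 7.5% in these data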;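 also: 0% = DMSO wells and 100% = 10 µM SAHA wells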
hcDAF-12 act – H. contortus DAF-12 activation, primary screen. HEK293 hcDAF-12 lit1-tk-luc reporter, luminescence; 0% DMSO, 100% Δ7-dafachronic acid. activation, % at 6.8 µM. 370,000 tested, 1.4% active. AID 652067;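 active = activation above the mean of all tested compounds plus 3 SD, cut at about 5.5% in these data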;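 also: 100% = response to 3 µM Δ7-dafachronic acid high control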
DAX1 inh-2 – NR0B1 (DAX1) inhibition | inhibition, % at 6.75 µM | HEK293 Gal4-DAX1 luciferase reporter, luminescence | AID 504766 | 340,000 tested, 0.99% active | P51843;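 active = inhibition above the mean over all tested compounds plus 3 SD, cut at about 4.2% in these data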;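 also: 0% = DAX1-transfected cells with DMSO and 100% = empty-vector control cells with DMSO; inhibition shows as a rise in luminescence from relieved DAX1 repression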
Target sequence (P51843 207-470 limits assumed): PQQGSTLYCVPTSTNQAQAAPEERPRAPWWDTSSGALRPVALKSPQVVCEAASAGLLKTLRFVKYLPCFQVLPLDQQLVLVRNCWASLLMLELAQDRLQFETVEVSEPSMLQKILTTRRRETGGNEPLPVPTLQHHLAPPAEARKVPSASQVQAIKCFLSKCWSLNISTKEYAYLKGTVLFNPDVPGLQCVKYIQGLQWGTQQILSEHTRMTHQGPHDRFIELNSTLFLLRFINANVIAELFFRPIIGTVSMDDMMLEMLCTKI
GAA30 counter – counter-screen for GAA850 frataxin promoter activators: GAA30 promoter activation; 1,900 tested, 66% active; activation, % at 6 µM; shares compounds with GAA850 FXN act; AID 588350; HEK293 lucGAA30 FXN promoter luciferase, 24 h; DMSO = 0%, 5 µM ipriflavone = 100%;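 active = mean activation above the mean of solvent-only control wells plus 3 SD, cut at about 22% in these data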;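 also: counterscreen of GAA850 promoter hits where activity marks nonselective or luminescence artifacts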
GAA850 confirm – GAA850 FXN promoter activation confirmation. HEK293 lucGAA850 FXN promoter luciferase reporter, 24 h; 100% = activation by SAHA. shares compounds with GAA850 FXN act. activation, % at 6 µM. AID 588351. 1,900 tested, 86% active;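 active = mean activation above a set limit taken from the primary screen, cut at about 8% in these data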;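 also: 0% = DMSO wells and 100% = 10 µM SAHA wells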
Starred values were filed as active, the others as inactive; · = no result shown; ! = a repeat was not active. Rows were chosen to be rich in hits. Some 4.5% of all compounds tested hit in one or more screens of this group.

SMILES | hgDAF12 agonist | ssDAF-12 act | DAX1 inh-1 | GAA850 FXN act | hcDAF-12 act | DAX1 inh-2 | GAA30 counter | GAA850 confirm
CCCCn1cnc2c(SCc3ccccc3F)nc(N)nc21 | 4.8 | -1.0 | 1.9 | 8.3* | -1.3 | -1.5 | 56.6* | 25.4*
CC(C)(C)C(=O)OC12CCCN(C1)/C(=C/c1ccccc1)C2 (stereo unspecified) | 5.7 | -1.1 | 0.9 | · | -1.2 | · | · | ·
CCSc1ccc(-c2cccc([N+](=O)[O-])c2)nn1 | 13.1* | -0.2 | 2.1 | 8.5* | 6.2* | 0.1 | 97.4* | 28.5*
COc1cccc(/C=N/Nc2nc(Nc3ccccc3)nc(-n3nc(C)cc3C)n2)c1O | -2.2 | -1.3 | -3.1 | 12.3* | -0.8 | -3.3 | -37.0 | 15.0*
CNc1nc(NCCOc2ccccc2Cl)c2sccc2n1 | -0.2 | -2.0 | -1.8 | 9.0* | -2.9 | · | 23.9* | 11.5*
COC(=O)C(CN)CN1C(=O)c2ccccc2C1=O (stereo unspecified) | -0.4 | -1.2 | -0.1 | · | -2.2 | · | · | ·
COC(=O)[C@]12C[C@H](CC(=O)N3CCCCC3)C(=O)N(CCC3=CCCCC3)C1=C[C@H](C1CCCC1)O[C@@H]2C | 1.5 | -1.1 | 1.0 | · | 0.4 | · | · | ·
Clc1ccc2c(c1)-c1ccccc1C1=NCCN12 | 2.2 | 0.0 | -1.2 | 32.9* | 1.7 | 1.2 | -0.6 | 138.6*
CCc1nc2ccc(C(=O)NCCOc3ccc(OC)cc3)cn2c1N(CC)Cc1ccc(OC)c(OC)c1 | -0.7 | -1.6 | -1.1 | 8.4* | -3.0 | · | 4.6 | 4.2
O=C(N/N=C/c1ccc2c(c1)OCO2)c1cccnc1 | 5.0 | -0.4 | 0.0 | 0.1 | 0.5 | 0.9 | · | ·
COc1cccc(C(=O)Nc2cccc(C(C)=O)c2)c1 | 7.5 | -0.6 | 1.6 | 4.0 | 0.3 | 2.1 | · | ·
Cc1cc(C)cc(NC(=O)CSc2nccn2Cc2ccco2)c1 | 0.0 | -1.0 | -1.6 | -0.2 | -1.5 | 0.4 | · | ·
Cc1nonc1C(=O)N/N=C/c1ccc(O)c(O)c1 | 1.8 | -1.0 | 0.7 | 9.4* | -1.8 | -0.2 | 29.6* | 8.4*
CC1(Cc2ccc(C(F)(F)F)o2)C(=O)Nc2cc(-c3ccc(F)cc3F)ccc21 (stereo unspecified) | -5.4 | -1.5 | -2.3 | 9.2* | -3.8 | · | 20.4 | 13.1*
CC(C)c1ccc(NC(=O)N2CCc3ccccc3C2)cc1 | 8.3 | -0.8 | 1.7 | 9.0* | 5.8* | -0.5 | 112.8* | 31.9*
CC(=O)c1ccc(Cc2ccc(C(C)=O)cc2)cc1 | 1.7 | -1.9 | -0.4 | 3.0 | -1.5 | -1.6 | · | ·
Cc1ccc(S(=O)(=O)N2CCC(C(=O)Nc3nnc(C)s3)CC2)cc1 | -2.7 | -0.5 | -0.2 | -2.3 | -0.1 | -0.9 | · | ·
Cc1cc(Br)cn2c(Cc3ccsc3)c(-c3cccc(Br)c3)nc12 | 0.2 | 0.2 | 0.3 | · | 1.4 | · | · | ·
Nc1nc2c(nnn2C2CC(O)C(CO)O2)c(=O)[nH]1 (stereo unspecified) | -0.2 | -1.4 | 2.2 | · | 1.3 | · | · | ·
O=C(Nc1ccc2c(c1)OCCO2)C(=O)c1c[nH]c2ccccc12 | 9.6 | 0.8 | 2.1 | -6.4 | 5.1 | -3.0 | · | ·
CN(C)c1oc(-c2cccs2)nc1C#N | -1.5 | -1.0 | -0.3 | 1.0 | -1.0 | 0.4 | · | ·
COC(=O)c1ccc(CSc2ncnc3c2sc2nc(N4CCOCC4)c4c(c23)CCCC4)o1 | -2.3 | -1.3 | 0.3 | 13.3* | -2.2 | 0.4 | 11.6 | 15.2*
O=C(Nc1ccc(-c2ccc([N+](=O)[O-])cc2)cc1)c1ccccc1F | -0.1 | -1.7 | 1.0 | 1.4 | 1.3 | 1.7 | · | ·
COc1ccccc1NC(=O)c1coc(=O)c(Br)c1 | -0.8 | -0.1 | 0.6 | 7.9* | 0.1 | · | 128.7* | 68.6*
Cc1ccc(Nc2nc3ccccc3[nH]2)nc1 | 4.8 | -0.3 | -0.6 | 9.4* | -0.3 | 0.4 | 85.6* | 42.5*
SMILES | hgDAF12 agonist | ssDAF-12 act | DAX1 inh-1 | GAA850 FXN act | hcDAF-12 act | DAX1 inh-2 | GAA30 counter | GAA850 confirm
CC(/C=C/c1ccco1)=N/NC(=O)OC(C)(C)C | 4.1 | -1.5 | 0.1 | 8.8* | 3.8 | 0.7 | 68.4* | 27.5*
CC(=O)c1ccc(OCC(O)CN2CCN(Cc3ccc4c(c3)OCO4)CC2)cc1 (stereo unspecified) | -2.4 | -0.3 | -0.3 | 9.3*! | 0.7 | 1.9 | 22.4* | 5.8
COc1ccc(OC)c2sc(N3CCN(c4ccccc4)CC3)nc12 | 0.1 | -0.8 | -0.7 | 8.8* | -1.2 | -2.0 | 39.2* | 17.3*
Cc1cc(C)nc(Nc2n[nH]c(-c3ccc(N)cc3)n2)n1 | 11.1* | -0.2 | 3.5 | 8.2* | 3.2 | 1.3 | 93.4* | 34.0*
COc1ccc(CN2CN3Cc4cc(F)ccc4C3CS2(=O)=O)cc1 (stereo unspecified) | 0.6 | -1.9 | 0.0 | · | -1.9 | · | · | ·
O=C(O)c1cc(/C=C/c2ccc(N3CCOCC3)c([N+](=O)[O-])c2)nc2ccccc12 | -2.3 | -0.7 | 0.3 | -0.7 | 0.5 | 0.2 | · | ·
CC(C)(C)c1ccc(-c2nnc(SCC3CCCCO3)n2-c2ccc(Cl)cc2)cc1 (stereo unspecified) | 4.0 | -1.3 | -1.0 | · | -1.5 | · | · | ·
CCS(=O)(=O)NCc1cn2c(C)csc2n1 | 0.6 | -0.3 | -0.6 | -1.6 | 3.2 | -0.1 | · | ·
CN(C)c1ccc(C(=O)Nc2ccc(CN3CCS(=O)(=O)CC3)cc2)cc1 | 3.6 | -2.1 | 0.5 | 1.0 | 0.1 | 0.6 | · | ·
CCOC(=O)C1CCN(C(=O)c2ccc(C)o2)CC1 | 1.3 | -1.2 | -0.2 | 2.2 | 2.0 | 2.2 | · | ·
Cc1ccsc1C=Nn1c(-c2n[nH]c3c2CCC3)n[nH]c1=S | 0.2 | -1.4 | -0.1 | · | -0.5 | · | · | ·
Cc1nn2c(N)c(C#N)cnc2c1-c1ccccc1 | 1.2 | -1.5 | 0.7 | 9.0* | -1.8 | -0.2 | 37.8* | 20.3*
COc1ccc(/C=C2/CN(Cc3ccc(OC)cc3OC)C3=NC(c4ccc5ccccc5c4)CC(=O)N32)cc1 (stereo unspecified) | -2.8 | -2.1 | · | · | -0.9 | · | · | ·
Cc1ccc(Cn2c(SCC(=O)NCc3ccco3)nc3ccsc3c2=O)cc1 | -0.9 | -1.4 | 0.0 | 8.8* | -2.0 | -0.4 | 30.6* | 17.4*

Screening data: PubChem, The Scripps Research Institute Molecular Screening Center
